Reference: the supplement of paper PMC6897291

Key:
[1] = test system: RIVA; test: growth inhibition by drug plus 177Lu-lilotomab satetraxetan (1 - RLU/untreated control) (fraction); higher = stronger inhibition; conditions: 177Lu-lilotomab satetraxetan 0.5 ug/ml
How it was run: (§1)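 RIVA or U-2932 cells were left untreated or pretreated for 18 h with a radiolabelled anti-CD37 antibody conjugate (~600 MBq/mg) at 0.5 µg/ml for RIVA or 1 µg/ml for U-2932. The cells were then washed and seeded at 3,000 cells/well on plates pre-printed with the Selleck Cambridge Cancer Compound library, dosed at 10/100 nM for RIVA and 10/1,000 nM for U-2932. From day 3, RealTime-Glo luminescence was read daily after 1 h at 37°C. Growth inhibition was taken as one minus RLU over the mean of the untreated no-drug wells, of which there were 48 per plate.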

[2] = test system: U-2932; test: growth inhibition by drug alone (1 - RLU/untreated control) (fraction); higher = stronger inhibition; conditions: 177Lu-lilotomab satetraxetan 0 ug/ml
How it was run: as §1

[3] = test system: RIVA; test: as above; conditions: 177Lu-lilotomab satetraxetan 0 ug/ml
How it was run: as §1

[4] = test system: U-2932; test: growth inhibition by drug plus 177Lu-lilotomab satetraxetan (1 - RLU/untreated control) (fraction); higher = stronger inhibition; conditions: 177Lu-lilotomab satetraxetan 1 ug/ml
How it was run: as §1

SMILES | growth inhibition by drug plus 177Lu-lilotomab satetraxetan ([1]; 100 nM, time (day): 5) | growth inhibition by drug plus 177Lu-lilotomab satetraxetan ([1]; 100 nM, time (day): 6) | growth inhibition by drug alone ([2]; 10 nM, time (day): 3) | growth inhibition by drug alone ([2]; 10 nM, time (day): 4) | growth inhibition by drug alone ([2]; 10 nM, time (day): 5) | growth inhibition by drug alone ([2]; 10 nM, time (day): 6) | growth inhibition by drug alone ([2]; 1000 nM, time (day): 3) | growth inhibition by drug alone ([2]; 1000 nM, time (day): 4) | growth inhibition by drug alone ([2]; 1000 nM, time (day): 5) | growth inhibition by drug alone ([2]; 1000 nM, time (day): 6) | growth inhibition by drug alone ([3]; 10 nM, time (day): 3) | growth inhibition by drug alone ([3]; 10 nM, time (day): 4) | growth inhibition by drug alone ([3]; 10 nM, time (day): 5) | growth inhibition by drug alone ([3]; 10 nM, time (day): 6) | growth inhibition by drug alone ([3]; 100 nM, time (day): 3) | growth inhibition by drug alone ([3]; 100 nM, time (day): 4) | growth inhibition by drug alone ([3]; 100 nM, time (day): 5) | growth inhibition by drug alone ([3]; 100 nM, time (day): 6) | growth inhibition by drug plus 177Lu-lilotomab satetraxetan ([4]; 10 nM, time (day): 3) | growth inhibition by drug plus 177Lu-lilotomab satetraxetan ([4]; 10 nM, time (day): 4) | growth inhibition by drug plus 177Lu-lilotomab satetraxetan ([4]; 10 nM, time (day): 5) | growth inhibition by drug plus 177Lu-lilotomab satetraxetan ([4]; 10 nM, time (day): 6) | growth inhibition by drug plus 177Lu-lilotomab satetraxetan ([4]; 1000 nM, time (day): 3) | growth inhibition by drug plus 177Lu-lilotomab satetraxetan ([4]; 1000 nM, time (day): 4) | growth inhibition by drug plus 177Lu-lilotomab satetraxetan ([4]; 1000 nM, time (day): 5) | growth inhibition by drug plus 177Lu-lilotomab satetraxetan ([4]; 1000 nM, time (day): 6) | growth inhibition by drug plus 177Lu-lilotomab satetraxetan ([1]; 10 nM, time (day): 3) | growth inhibition by drug plus 177Lu-lilotomab satetraxetan ([1]; 10 nM, time (day): 4) | growth inhibition by drug plus 177Lu-lilotomab satetraxetan ([1]; 10 nM, time (day): 5) | growth inhibition by drug plus 177Lu-lilotomab satetraxetan ([1]; 10 nM, time (day): 6) | growth inhibition by drug plus 177Lu-lilotomab satetraxetan ([1]; 100 nM, time (day): 3) | growth inhibition by drug plus 177Lu-lilotomab satetraxetan ([1]; 100 nM, time (day): 4)
CC[C@H](Nc1ncnc2[nH]cnc12)c1nc2cccc(F)c2c(=O)n1-c1ccccc1 | 0.554 | 0.546 | – | – | – | – | – | – | – | – | – | – | – | – | – | – | – | – | – | – | – | – | – | – | – | – | – | – | – | – | – | –
CCCCCCCc1ccc(CCc2cccc(O)c2C(=O)O)cc1 | 0.62 | 0.624 | -0.00199 | -0.0102 | -0.0455 | -0.106 | 0.0439 | 0.0243 | -0.0103 | 0.0409 | -0.000498 | -0.0468 | -0.0726 | -0.153 | -0.176 | -0.164 | -0.186 | -0.241 | -0.0136 | 0.0406 | 0.0811 | 0.11 | 0.0189 | 0.0723 | 0.084 | 0.179 | 0.588 | 0.59 | 0.619 | 0.624 | 0.545 | 0.607
Cc1ccc(Nc2nccc(N(C)c3ccc4c(C)n(C)nc4c3)n2)cc1S(N)(=O)=O [Pazopanib] | 0.488 | 0.477 | 0.0671 | 0.059 | 0.0169 | -0.0275 | 0.0873 | 0.113 | 0.0564 | -0.194 | 0.149 | 0.0444 | -0.0206 | -0.258 | 0.117 | 0.0561 | 0.0246 | -0.0758 | 0.0594 | 0.0779 | 0.0787 | 0.118 | -0.00732 | 0.0799 | 0.0706 | 0.00785 | 0.437 | 0.548 | 0.557 | 0.564 | 0.418 | 0.47
Cc1nc(Nc2ncc(C(=O)Nc3c(C)cccc3Cl)s2)cc(N2CCN(CCO)CC2)n1 | 0.901 | 0.91 | -0.00248 | -0.0473 | -0.15 | -0.0827 | 0.487 | 0.65 | 0.693 | 0.752 | 0.376 | 0.323 | 0.282 | 0.128 | 0.779 | 0.826 | 0.856 | 0.867 | -0.0537 | -0.0412 | -0.0107 | 0.0287 | 0.607 | 0.75 | 0.816 | 0.88 | 0.558 | 0.581 | 0.582 | 0.575 | 0.838 | 0.89
CCCCCCCCc1ccc(CCC(N)(CO)CO)cc1 [Fingolimod (FTY720)] | 0.474 | 0.484 | 0.0955 | 0.0585 | 0.0453 | -0.1 | 0.0228 | 0.0231 | 0.00428 | -0.0571 | 0.0298 | 0.0648 | -0.0103 | -0.296 | -0.16 | -0.13 | -0.129 | -0.231 | 0.0534 | 0.0695 | 0.13 | 0.219 | -0.0305 | 0.0614 | 0.0905 | 0.203 | 0.437 | 0.577 | 0.586 | 0.614 | 0.364 | 0.447
O=C(Nc1ncc([N+](=O)[O-])s1)c1ccc([N+](=O)[O-])c(Cl)c1 | 0.669 | 0.679 | 0.119 | 0.0794 | 0.00802 | 0.0242 | 0.153 | 0.14 | 0.0538 | 0.129 | 0.137 | 0.114 | 0.0837 | 0.0697 | -0.0662 | -0.0483 | -0.0824 | -0.14 | 0.064 | 0.0915 | 0.164 | 0.259 | 0.142 | 0.136 | 0.179 | 0.3 | 0.666 | 0.663 | 0.69 | 0.688 | 0.605 | 0.655
Cc1ccc(-n2nc(C(C)(C)C)cc2NC(=O)Nc2ccc(OCCN3CCOCC3)c3ccccc23)cc1 [BIRB 796 (Doramapimod)] | 0.521 | 0.528 | 0.238 | 0.206 | 0.0293 | 0.0019 | 0.274 | 0.272 | 0.208 | 0.2 | 0.117 | 0.131 | 0.0641 | -0.0577 | -0.00598 | 0.0829 | 0.0349 | -0.0954 | 0.173 | 0.182 | 0.252 | 0.301 | 0.273 | 0.29 | 0.32 | 0.408 | 0.669 | 0.691 | 0.702 | 0.711 | 0.407 | 0.527
Nc1cccc2c1C(=O)N(C1CCC(=O)NC1=O)C2=O (stereo not given) [Pomalidomide] | 0.434 | 0.443 | 0.00761 | 0.0144 | -0.0587 | -0.183 | 0.0958 | 0.25 | 0.271 | 0.309 | -0.0396 | -0.0278 | -0.0766 | -0.254 | -0.0764 | -0.115 | -0.132 | -0.196 | 0.0211 | 0.034 | 0.0448 | 0.147 | 0.233 | 0.391 | 0.414 | 0.472 | 0.434 | 0.529 | 0.549 | 0.555 | 0.439 | 0.414
CC(C)CC(=O)Nc1n[nH]c2c1CN(C(=O)C1CCN(C)CC1)C2(C)C | 0.465 | 0.517 | 0.109 | 0.0893 | 0.0354 | -0.0355 | 0.595 | 0.787 | 0.911 | 0.958 | 0.109 | 0.0478 | 0.0236 | -0.141 | 0.546 | 0.346 | 0.355 | 0.378 | 0.0658 | 0.101 | 0.0816 | 0.125 | 0.692 | 0.855 | 0.93 | 0.967 | 0.403 | 0.515 | 0.533 | 0.549 | 0.35 | 0.419
CC(C)[C@H](C(=O)Nc1ccc(C(=O)NO)cc1)c1ccccc1 | 0.937 | 0.94 | 0.0244 | 0.00418 | -0.0183 | -0.000531 | 0.96 | 0.964 | 0.973 | 0.98 | -0.0258 | -0.0463 | -0.0451 | -0.103 | 0.935 | 0.907 | 0.897 | 0.884 | 0.037 | 0.0315 | 0.0282 | 0.152 | 0.961 | 0.969 | 0.978 | 0.985 | 0.524 | 0.584 | 0.602 | 0.599 | 0.939 | 0.934
Nc1[nH]nc2nnc(-c3c(-c4ccccc4)nn4ccccc34)cc12 | 0.493 | 0.495 | 0.0936 | 0.109 | 0.0192 | -0.0741 | 0.0442 | 0.0356 | -0.0414 | -0.0395 | 0.0237 | 0.104 | 0.0531 | -0.13 | -0.0641 | 0.0167 | 0.00135 | -0.0876 | 0.135 | 0.17 | 0.238 | 0.275 | 0.0922 | 0.143 | 0.19 | 0.259 | 0.592 | 0.635 | 0.657 | 0.652 | 0.357 | 0.48
CNC(=O)c1ccc(N2C(=S)N(c3ccc(C#N)c(C(F)(F)F)c3)C(=O)C2(C)C)cc1F [MDV3100 (Enzalutamide)] | 0.553 | 0.556 | 0.0921 | 0.0374 | -0.126 | -0.107 | 0.019 | 0.0335 | -0.0413 | -0.0245 | 0.0909 | 0.0471 | 0.0315 | -0.246 | -0.0634 | -0.143 | -0.144 | -0.21 | 0.0217 | 0.0789 | 0.128 | 0.16 | 0.0172 | 0.0892 | 0.116 | 0.182 | 0.559 | 0.587 | 0.59 | 0.602 | 0.519 | 0.555
CNC(=O)c1ccc(C)c(-n2c(C)cc(OCc3ccc(F)cc3F)c(Br)c2=O)c1 | 0.462 | 0.428 | -0.0234 | -0.0123 | -0.0323 | 0.108 | 0.24 | 0.241 | 0.147 | 0.195 | -0.177 | -0.212 | -0.219 | -0.282 | -0.0302 | -0.0737 | -0.127 | -0.224 | -0.0515 | -0.0206 | -0.0169 | 0.111 | 0.253 | 0.259 | 0.213 | 0.294 | 0.41 | 0.508 | 0.521 | 0.522 | 0.384 | 0.458
CCN(CC)C(=S)SSC(=S)N(CC)CC [Disulfiram (Antabuse)] | 0.394 | 0.386 | 0.0412 | 0.0424 | -0.018 | -0.236 | 0.981 | 0.982 | 0.981 | 0.981 | -0.0278 | -0.1 | -0.147 | -0.282 | -0.227 | -0.194 | -0.203 | -0.423 | 0.000112 | 0.0295 | 0.0516 | 0.0837 | 0.981 | 0.983 | 0.982 | 0.983 | 0.402 | 0.529 | 0.548 | 0.549 | 0.209 | 0.379
O=C1c2ccccc2C(=O)c2c(NCCc3ccc(O)cc3)ccc(NCCc3ccc(O)cc3)c21 | 0.433 | 0.44 | -0.0815 | -0.112 | -0.157 | -0.425 | -0.127 | -0.129 | -0.138 | -0.403 | -0.237 | -0.358 | -0.539 | -0.808 | -0.77 | -0.807 | -0.893 | -1.08 | -0.127 | -0.0794 | -0.054 | -0.0701 | -0.11 | -0.0952 | -0.0582 | 0.044 | 0.317 | 0.429 | 0.456 | 0.479 | 0.329 | 0.437
